Among the test systems are SK-MEL-2 melanoma; EKVX NSCLC; SN12C renal; UO-31 renal; TK-10 renal; ACHN renal; CAKI-1 renal; A498 renal; CCRF-CEM leukemia; MOLT-4 leukemia.
Experiment in all cases: NCI-60 one-dose screen, 48 h (100 = growth as untreated, 0 = no growth, -100 = all killed)
Details in all cases: 10 µM unless noted

This is part of a sample that, as a whole, favours compounds with a hit. Of some 83,000 tested, about 20% had one in any assay.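 How to read the values: 0–100, growth inhibition (40 = 60% inhibited); 0, no net growth; -100 to 0, cell death (-40 = 40% of starting cells died; -100 = all dead).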 Activity calls are given as the source filed them. How the source made its calls: active means growth percent below 10; inactive means the rest.

With `O=CNc1ccc(-n2cnc3cc(-c4ccc(O)cc4)ccc32)cc1`, the growth was 115% (inactive) in the assay with SK-MEL-2 melanoma; 106% (inactive) in the assay with EKVX NSCLC; 71.7% (inactive) in the assay on SN12C renal; 61% (inactive) in the assay on UO-31 renal; 108% (inactive) with TK-10 renal; 65.4% (inactive) in the assay on ACHN renal. Moreover, the growth with CAKI-1 renal is 87.3% (inactive); with A498 renal, 135% (inactive); with CCRF-CEM leukemia it was 76.4% (inactive); in the assay on MOLT-4 leukemia, 77.3% (inactive).
For `S=C(Nc1ccccc1)Nc1ccc(OCc2nc3ccc(Cl)cc3[nH]2)cc1`, the growth is 91.4% (inactive) in the assay on SK-MEL-2 melanoma; 67.2% (inactive) with EKVX NSCLC; 78.8% (inactive) with SN12C renal; 70.3% (inactive) with UO-31 renal; 114% (inactive) in the assay on TK-10 renal; 81.8% (inactive) in the assay on ACHN renal. Also, the growth in the assay on CAKI-1 renal was 84.1% (inactive); in the assay on A498 renal it was 110% (inactive); in the assay on CCRF-CEM leukemia it was 54.2% (inactive); with MOLT-4 leukemia it was 52.3% (inactive).
For `CN(C)c1nc(NCCNS(=O)(=O)c2ccc(C3=Nc4c(N)nc(N)nc4NC(c4ccc(C(F)(F)F)cc4)C3)cc2)nc(N2CCOCC2)n1` (centres undefined), the growth was 21.8% (inactive) with SK-MEL-2 melanoma; 38.3% (inactive) in the assay with EKVX NSCLC; 48.1% (inactive) in the assay on SN12C renal; 74.1% (inactive) with UO-31 renal; 68.9% (inactive) in the assay with TK-10 renal; 77.3% (inactive) in the assay with ACHN renal. Moreover, the growth with CAKI-1 renal was 37.1% (inactive); in the assay on A498 renal, 94.8% (inactive); in the assay on CCRF-CEM leukemia, 21.8% (inactive); with MOLT-4 leukemia it was -5.12% (active).
On to `COc1ccc(N=Nc2c(N)nn3c(N)c(C#N)c(-c4ccc(C)cc4)nc23)cc1`, for which the growth was 91% (inactive) in the assay with SK-MEL-2 melanoma; 36.3% (inactive) with EKVX NSCLC; 57.7% (inactive) in the assay on SN12C renal; 61.1% (inactive) in the assay on UO-31 renal; 101% (inactive) in the assay with TK-10 renal; 56.8% (inactive) with ACHN renal. Besides, the growth with CAKI-1 renal is 17.4% (inactive); with A498 renal, 128% (inactive); in the assay with CCRF-CEM leukemia, 8.68% (active); in the assay on MOLT-4 leukemia it was 5.8% (active).
For `Oc1cncc(-c2ccc3ncnc(N4CCc5cc(F)c(Cl)cc54)c3c2)c1`, the growth was 66.4% (inactive) in the assay with SK-MEL-2 melanoma; 59.2% (inactive) with EKVX NSCLC; 44.2% (inactive) in the assay with SN12C renal; 35.7% (inactive) in the assay on UO-31 renal; 78.8% (inactive) with TK-10 renal; 46% (inactive) in the assay on ACHN renal. The growth in the assay with CAKI-1 renal is 41.5% (inactive); with A498 renal, -1.41% (active); with CCRF-CEM leukemia, 76.2% (inactive); in the assay on MOLT-4 leukemia it was 57.6% (inactive).
In the case of `NS(=O)(=O)c1ccc(Nc2nc(N/N=C/c3cc(Br)c(O)c(Br)c3)nc(Nc3ccccc3)n2)cc1`, the growth was -5.4% (active) in the assay with SK-MEL-2 melanoma; 86.3% (inactive) in the assay on EKVX NSCLC; 46.3% (inactive) in the assay on SN12C renal; 85.3% (inactive) in the assay with UO-31 renal; 113% (inactive) with TK-10 renal; 92.3% (inactive) with ACHN renal. The growth in the assay on CAKI-1 renal is 94.4% (inactive); in the assay with A498 renal, 102% (inactive); with CCRF-CEM leukemia, 10.5% (inactive); in the assay on MOLT-4 leukemia it was -8.36% (active).
For the compound `COc1cccc(/C=C/c2nc3ccccc3c(=O)n2CC(=O)Nc2ccccc2)c1`, the growth is 81% (inactive) with SK-MEL-2 melanoma; 85.1% (inactive) in the assay with EKVX NSCLC; 17.6% (inactive) with SN12C renal; -24.8% (active) with UO-31 renal; 11.7% (inactive) with TK-10 renal; -15.6% (active) in the assay on ACHN renal. The growth is 72.3% (inactive) with CAKI-1 renal, 28% (inactive) with A498 renal, 90.1% (inactive) in the assay on CCRF-CEM leukemia and 94.2% (inactive) in the assay with MOLT-4 leukemia.
As to `COc1cccc(NC(=O)c2ccc(NC(=O)CCl)s2)c1`, the growth is 79.6% (inactive) with SK-MEL-2 melanoma; 95% (inactive) with EKVX NSCLC; -14.4% (active) with SN12C renal; 62.1% (inactive) with UO-31 renal; 54.8% (inactive) in the assay on TK-10 renal; 66.4% (inactive) in the assay with ACHN renal. The growth in the assay with CAKI-1 renal was 53.8% (inactive); with A498 renal, 108% (inactive); in the assay on CCRF-CEM leukemia, 1.03% (active); with MOLT-4 leukemia, -7.31% (active).
As for `CNS(=O)(=O)N1CCc2c(Br)c3c(c(OC)c2C1CCc1ccccc1)OCO3` (centres undefined), the growth in the assay on SK-MEL-2 melanoma is -66.2% (active); in the assay on EKVX NSCLC, -6.87% (active); in the assay with SN12C renal it was -88.8% (active); in the assay on UO-31 renal, -20.1% (active); with TK-10 renal, -0.435% (active); with ACHN renal, 0.33% (active). Further, the results for the growth in the assay on CAKI-1 renal, with A498 renal and with CCRF-CEM leukemia were 5.41% (active), -69.5% (active) and 12.4% (inactive), respectively.
For `CCCCCCCCc1ccc(C(=O)Nc2ccc(C)cc2C(=O)O)cc1`, the growth with SK-MEL-2 melanoma is 94.8% (inactive); in the assay on EKVX NSCLC it was 77.5% (inactive); in the assay on SN12C renal, 89.5% (inactive); with UO-31 renal, 76.3% (inactive); in the assay on TK-10 renal it was 103% (inactive); in the assay on ACHN renal it was 69.4% (inactive). Moreover, the growth in the assay with CAKI-1 renal is 85.4% (inactive); with A498 renal, 109% (inactive); in the assay with CCRF-CEM leukemia it was 53.9% (inactive); in the assay on MOLT-4 leukemia it was 75.3% (inactive).
Consider `COC(=O)c1c(C(=O)OC)c2ccc3c4ccccc4ccc3n2c1C(=O)C(C)Br` (centres undefined), for which the growth is 26.9% (inactive) with SK-MEL-2 melanoma; 86.5% (inactive) in the assay with EKVX NSCLC; 35.7% (inactive) with SN12C renal; 45% (inactive) in the assay on UO-31 renal; 58.1% (inactive) in the assay on TK-10 renal; 43.9% (inactive) with ACHN renal. The growth is 71.3% (inactive) in the assay with CAKI-1 renal, 87.2% (inactive) with A498 renal, -4.34% (active) in the assay with CCRF-CEM leukemia and 0.188% (active) in the assay with MOLT-4 leukemia.
With `O=[N+]([O-])c1cccc(-c2nnc3c(/C=C/c4ccc(F)cc4)nc4ccccc4n23)c1`, the growth was 97.7% (inactive) in the assay on SK-MEL-2 melanoma; 96.2% (inactive) with EKVX NSCLC; 88% (inactive) in the assay with SN12C renal; 78.3% (inactive) in the assay on UO-31 renal; 121% (inactive) in the assay on TK-10 renal; 93.8% (inactive) with ACHN renal. For the same compound, the growth in the assay with CAKI-1 renal is 88.8% (inactive); with A498 renal it was 102% (inactive); in the assay with CCRF-CEM leukemia, 102% (inactive); in the assay with MOLT-4 leukemia, 90.7% (inactive).
Take `CCCCCCCCc1ccc(C(=O)Nc2cccc(O)c2)cc1`: the growth in the assay with SK-MEL-2 melanoma is 83.8% (inactive); in the assay with EKVX NSCLC, 66.4% (inactive); in the assay with SN12C renal it was 65.4% (inactive); in the assay on UO-31 renal, 34.4% (inactive); with TK-10 renal it was 106% (inactive); in the assay with ACHN renal, 57.3% (inactive). For the same compound, the growth is 77.8% (inactive) with CAKI-1 renal, 115% (inactive) in the assay on A498 renal, 0.746% (active) in the assay with CCRF-CEM leukemia and 35.5% (inactive) with MOLT-4 leukemia.

The record behind these values is PubChem BioAssay (NCI).
